# LASV entry inh: qHTS for Inhibitors of binding or entry into cells for Lassa Virus | Lassa virus pseudotype entry inhibition, cell reporter | Potency, µM (highest dose often 37.9 µM), for inactives: at the top dose activity change, negative = inhibition, usual class: inhibitors | actives 1.2% (n = 300,000) | AID 540256, 2011; calls by dose curve; tested in HEK293 cells; note: potency is the fitted concentration of half-maximal effect; nearly all actives have a fitted effect of over 50% in size
# HCV inhibitor: qHTS Assay for Inhibitors of Hepatitis C Virus (HCV); Huh7.5.1 HCVcc-Cre infection, luciferase reporter, 44 h; Potency, µM (titrated, usually from 41.8 µM), without a hit: at the top dose activity change, negative = inhibition, hits mostly inhibitors; actives 3.4% (n = 340,000); note: potency is the fitted concentration of half-maximal effect
#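 HCVcc-Cre virus at an moi near 0.5 was added right after compound to cells cultured 4 h from seeding (1,000 cells/well). Luciferase activity was determined 44 h later, 15 min after substrate addition at RT.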
# HCMV inh: qHTS Assay for inhibitors of the human cytomegalovirus (HCMV). actives 4.5% (n = 410,000). HFF cells, HCMV-luciferase reporter, 72 h; active compounds read low. activity change, negative = inhibition, % at 57.5 µM; in the data active = activity change below about -60%; inconclusive = no clear call, values can overlap the other calls; inactive = above about -39%
#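 Two compound doses tested in HFFs infected with HCMV-luciferase, MOI 1 PFU/cell, 72 h at 37C. Lysate luminescence read with OneGlo; data normalized against buffer-only and 10uM Salinomycin inhibitor controls.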
# Pf growth 48h: Primary qHTS for delayed death inhibitors of the malarial parasite plastid, 48 hour incubation; AID 504832, 2011; Potency, µM (doses to about 28.7 µM), inactives show top-dose activity change, negative = inhibition, actives largely listed as inhibitors; P. falciparum luciferase growth in erythrocytes, 48 h; actives 5.9% (n = 310,000); note: potency is the fitted concentration of half-maximal effect
#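 Erythrocytes infected with P. falciparum carrying an integrated firefly luciferase reporter (2% hematocrit, 0.1% parasitemia final) were exposed to compounds in RPMI 1640 with 0.5% Albumax at 37 C, 5% CO2. Growth inhibition was scored as reduced luminescence.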
# Marburg entry inh: qHTS for inhibitors of binding or entry into cells for Marburg Virus | Potency, µM (highest dose often 37.8 µM), inactives show at the highest dose activity change, negative = inhibition, hits mostly inhibitors | Marburg virus pseudotyped entry inhibition, cell reporter | AID 540276, 2011 | actives 1.8% (n = 300,000); calls by dose curve; tested in HEK293 cells; note: potency is the fitted concentration of half-maximal effect
# Pf growth 96h: Primary qHTS for delayed death inhibitors of the malarial parasite plastid, 96 hour incubation; Potency, µM (titrated, usually from 28.7 µM), for inactives: at the top dose activity change, negative = inhibition, most hits filed as inhibitors; actives 6.9% (n = 320,000); P. falciparum luciferase reporter growth, 96 h; note: potency is the fitted concentration of half-maximal effect
#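 Plates of compound plus infected erythrocytes (2% hematocrit, 0.05% parasitemia final) incubate 96 hours, 37 C, 5% CO2. Detection reagent added; reduced luminescence from the parasites' luciferase reporter flags inhibition.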
# The depositor's hits bear a star; u = inconclusive; x = no result shown; [ ] = remark or other dose. In the library only some 14% were active in any assay of this set; here they are far more common. Unless noted, calls come from the whole dose curve; as a rule, active = well fitted inhibition curve with a large enough effect; inconclusive = small, poorly fitted or top-dose-only effect, or another doubt; inactive = no such curve, though single readings can be large or run the other way. % is set by controls: 0 for no effect and ±100 for the full control effect.
SMILES,LASV entry inh,HCV inhibitor,HCMV inh,Pf growth 48h,Marburg entry inh,Pf growth 96h
CC(=O)Nc1ccc(CN(C)c2c(C)nc3ccc(C(=O)NC4CCN(Cc5ccccc5)CC4)cn23)cc1,x,x,-97*,x,x,x
Cc1cccc(N2CCN(C(=O)c3ccc4c(c3)N(Cc3ccccc3)C(=O)c3ccccc3S4(=O)=O)CC2C)c1 (stereo not drawn),u,x,-34,x,u,x
CN(C)c1nc(N)nc(CSc2nnnn2-c2ccc(Cl)cc2)n1,x,x,0,x,x,x
Cc1ccc(Sc2ccc(NC(=O)CCl)cc2)c(C)c1,u,u,18,8.3µM*,-21%,u
COc1cccc(-c2nc(-c3ccccn3)no2)c1OC,10%,u,126,64%,-18%,-13%
O=c1[nH]c(=O)n(Cc2ccccc2)c2nc(-c3ccco3)cc(C(F)(F)F)c12,u,u,58,u,-20%,5.9µM*
CCOC(=O)c1[nH]c2cc(OC)c(OC)cc2c1NC(=O)CN1CCN(c2ccc(OC)cc2)C(C)C1 (stereo not drawn),x,u,x,9.3µM*,1%,x
COc1ccc2cc(CCNC(=O)c3ccc4c(c3)OCO4)c(=O)[nH]c2c1,x,-4%,5,u,x,10µM*
Cc1ccc(C)c(N2CCN(C(C(=O)NC3CCCC3)C(C)C)CC2)c1 (stereo not drawn),x,x,9,x,x,x
CCOC(=O)[C@]12CCC=C1N(Cc1ccc3c(c1)OCO3)C(=O)[C@H](CC(=O)N1CCSCC1)C2,x,x,2,x,x,x
COc1ccc(Nc2oc(-c3ccc(Cl)cc3)nc2C#N)cc1,-4%,u,54,9%,u,40%
CCn1c(=S)[nH]c2scc(-c3cccs3)c2c1=O,-25%[46.1 µM],8%,-63*,-1%,-1%[46.1 µM],27%
C=CCc1c(C)c(C#N)c2nc3ccccc3n2c1N1CCCCC1,-4%[46.1 µM],u,60,u,14%[46.1 µM],1.9µM*
COCCN(C(=O)CSc1nnc2cc(C)c3ccccc3n12)c1c(N)n(Cc2ccccc2)c(=O)[nH]c1=O,u,-23%,-94*,u,u,-11%
CC1CN(C(=O)c2cc(Br)c(Br)s2)CC(C)O1 (stereo not drawn),x,-2%,-7,13%,x,u
N#CC1=C(SCC(=O)NC2CC2)NC(=O)C(C#N)C12CCCCC2 (stereo not drawn),10%,16%,-8,11%,21%,x
CC(=O)c1c(C)[nH]c(C(=O)OCC(=O)N2CCN(S(=O)(=O)c3ccc(C)cc3C)CC2)c1C,u,u,30,x,-28%,8.3µM*
COc1cccc(N2CCN(S(=O)(=O)c3ccc4[nH]c5c(c4c3)CCCC5)CC2)c1,-21%[46.1 µM],x,-17,x,x,x
CC(NNC(=S)N1CCCCCC1)c1ccc2ccccc2n1 (stereo not drawn),x,x,-94*,x,x,x
O=C(NC(Cc1ccccc1)C(=O)O)/C(=C\c1ccco1)NC(=O)c1ccc(Br)cc1 (stereo not drawn),8%,14%,70,18%,5%,46%
C[C@@H](C(=O)Nc1ccc2ccccc2c1)[C@H]1C[C@]1(C)[C@H](NC(=O)OCc1ccccc1)c1ccccc1,u,u,u,u,u,10µM*
COc1cc(OC)cc(-c2c(-c3cccs3)c3cc(-c4ccc5cc[nH]c5c4)ccc3n2C)c1,x,4.5µM*,-29,10µM*,x,u
CCn1nc(C(=O)Nc2cccc(S(=O)(=O)N3CCCC3)c2)c2ccccc2c1=O,x,u,1,13µM*,x,u
Cn1nc(CC(=O)Nc2ccc3c(c2)OCCO3)c2ccccc2c1=O,-29%,6.3µM*,-25,-10%,u,u
CCCC(=O)Nc1ccc2c(c1)nc(CCN1CCC(C)CC1)n2C,x,x,-10,x,x,x
SMILES,LASV entry inh,HCV inhibitor,HCMV inh,Pf growth 48h,Marburg entry inh,Pf growth 96h
O=C(CSc1nnc2c(Cl)cc(C(F)(F)F)cn12)NCc1ccc(F)cc1,6%,15%,-16,u,u,8.3µM*
CCOC(=O)N1CCN(C(=O)C2CCCN(S(=O)(=O)c3ccc(C)cc3)C2)CC1 (stereo not drawn),-28%,-27%,-61*,x,-6%,u
C/C(=N\Nc1nccnc1Cl)c1ccc(O)cc1,x,3%,92,24%,x,7.4µM*
CC(=O)Nc1ccc(S(=O)(=O)N2CCN(Cc3cccc([N+](=O)[O-])c3)CC2)cc1,-6%,-28%,-23,-5%,-3%[46.1 µM],1.7µM*
COc1ccc(-c2nc(S(=O)(=O)c3ccccc3)c(N3CCN(C)CC3)o2)cc1,x,x,13,x,x,x
CCc1ccc(C(O)(CC)C(CN2CCOCC2)c2ccccc2)cc1 (stereo not drawn),-21%,-28%,-63*,12µM*,u,0%
CCOc1cc(NC(C)=O)ccc1C(=O)OC,x,x,x,-1%,x,-18%
O=C(NCc1cccs1)C1CCC(CNS(=O)(=O)c2ccccc2)CC1 (stereo not drawn),-11%,5%,16,-4%,0%[46.1 µM],81%
Cc1cc(NC(=O)C2CC(=O)OC2c2ccccc2)no1 (stereo not drawn),2%,5%,-14,39%,14%,34%
Cc1nn(-c2ccccc2)c(C)c1/C=N/NC(=O)CSc1nnc(-c2ccccc2)n1-c1ccc(Cl)cc1,u,u,-16,36%,u,10%
CCCN(c1ccc(C(C)C)cc1)S(=O)(=O)c1ccc2c(c1)n(C)c(=O)c(=O)n2C,-21%[46.1 µM],x,-2,x,u,x
